# Source: PubChem BioAssay (Broad Institute)
# Glyco luc inh = increase of ERlucT glycosylation luciferase signal, primary screen, N-linked glycosylation inhibitor project, D54 ERlucT cells, luminescence, set 2 | D54 ERlucT glycosylation luciferase reporter, 24 h; percent of 100 nM tunicamycin response | reporter increase, % at 12.5 µM | hit rate 0.23% among 360,000;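 active means mean luciferase reporter signal, scaled so untreated is 0 and the glycosylation-blocking control 100, at or above a set limit in every replicate; inconclusive means mean reaches the limit but not every replicate does; inactive means mean below the limit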;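 further: luciferase carries N-glycosylation sites so blocking glycosylation raises the light; 0% = median of neutral control wells and 100% = median of 100 nM tunicamycin wells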
# DENV2 CPE = inhibitors of DENV2 cytopathic effect, primary screen, cell-based, plate reader, single concentration; DENV2-infected cells, cytopathic effect rescue; CPE inhibition, % at 9.99 µM; hit rate 1.7% among 350,000; AID 651640, 2012; in the data active means CPE inhibition above about 20%, passing the limit was not always enough; inconclusive means no clear call, values can overlap the other calls; tested in BHK-21 cells;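 further: 0% = median of neutral control wells and 100% = median of positive control wells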
# PglD DTNB = C. jejuni PglD acetyltransferase inhibitors, primary screen, biochemical, DTNB colorimetric, single point | UDP-N-acetylbacillosamine N-acetyltransferase PglD (Campylobacter jejuni) | inhibition, % at 12.5 µM | purified PglD enzyme, DTNB colorimetric CoA detection | hit rate 0.098% among 360,000; in the data active means inhibition above about 16%, passing the limit was not always enough; inconclusive means no clear call, values can overlap the other calls
# Rtt109 Vps75 = inhibitors of C. albicans Rtt109/Vps75 HAT, primary screen, biochemical, ThioGlo CoA-SH fluorescence, plate reader; hit rate 0.16% among 330,000; Histone acetyltransferase RTT109 (Candida albicans (strain SC5314 / ATCC MYA-2876)), …; AID 540336, 2011; purified Rtt109/Vps75, 4 h; inhibition, % at 34.9 µM;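 active means inhibition of at least 50% in every replicate; inconclusive means best replicate reaches 50% inhibition but some replicates fall short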
# Target sequence (Q5AAJ8 whole entry, looked up): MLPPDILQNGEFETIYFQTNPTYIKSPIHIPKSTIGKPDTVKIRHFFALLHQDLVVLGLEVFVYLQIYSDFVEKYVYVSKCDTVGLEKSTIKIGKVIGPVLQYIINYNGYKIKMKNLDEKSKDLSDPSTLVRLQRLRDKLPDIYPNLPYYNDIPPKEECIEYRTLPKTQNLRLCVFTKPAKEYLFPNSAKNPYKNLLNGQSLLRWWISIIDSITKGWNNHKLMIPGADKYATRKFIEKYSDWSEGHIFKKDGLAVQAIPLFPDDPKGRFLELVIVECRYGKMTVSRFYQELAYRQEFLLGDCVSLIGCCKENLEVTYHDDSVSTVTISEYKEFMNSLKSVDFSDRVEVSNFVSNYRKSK
# PglD confirm = PglD acetyltransferase inhibitors, confirmation, biochemical, DTNB absorbance, single point, cherry-picked samples. shares compounds with PglD DTNB. Purified C. jejuni PglD, DTNB absorbance 412 nm. inhibition, % at 20 µM. 320 tested, under 10 active;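 active means mean inhibition across replicates of at least 20% with every single replicate also at 20% or more; inconclusive means mean inhibition at least 20% but some replicate falls below 20%; inactive means mean inhibition under 20% and not all replicates reach it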;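 further: initial rate of CoA release by acetyl transfer from AcCoA to the UDP-4-amino sugar; 0% = median of neutral control wells and 100% = median of positive control wells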
# * hit, by the source's call; ? = inconclusive; . = not tested or not shown. The full list was thinned out, with hits kept by preference.
SMILES,Glyco luc inh,DENV2 CPE,PglD DTNB,Rtt109 Vps75,PglD confirm
COc1ccc(S(=O)(=O)Nc2ccc3c(c2)CC(=O)N([C@H](C)CO)C[C@@H](C)[C@@H](CN(C)S(=O)(=O)c2c(C)noc2C)O3)cc1,.,2,-1,.,.
O=C(N[C@@H]1CC[C@@H](CCn2cc(C3(O)CCCC3)nn2)O[C@@H]1CO)C1CCCC1,.,-8,0,.,.
CC(C)(C)c1cc[n+](-c2[nH]c(=O)sc2/C=N/NC([S-])=Nc2ccccc2)cc1,5,-3,21*,3,3
C[C@@H]1CN([C@H](C)CO)C(=O)c2cc(NS(=O)(=O)c3cccs3)ccc2O[C@@H](C)CCCCO[C@H]1CN(C)C(=O)NC1CCCCC1,.,1,-2,.,.
C[C@@H]1CN([C@@H](C)CO)S(=O)(=O)c2ccc(C3=CCCC3)cc2O[C@@H]1CN(C)C(=O)C1CCC1,.,-9,6,.,.
C[C@@H]1CN([C@@H](C)CO)C(=O)c2cccc(NC(=O)Nc3ccc(C(F)(F)F)cc3)c2O[C@H]1CN(C)C(=O)NC1CCCCC1,.,1,5,.,.
Cn1nc(C(=O)NC2CCCCC2)c2c1-c1ccccc1SC2,0,4,-1,10,.
Cc1ccc(S(=O)(=O)N(C)C)cc1NC(=O)CSc1nnnn1-c1ccc(O)cc1,2,0,28*,0,-8
O=C(O)c1cccnc1SC1CC(=O)N(Cc2ccccc2)C1=O (centres undefined),2,.,39*,-1,2
CCC(=O)N1[C@@H]2c3ccc(-c4ccccc4)c(=O)n3C[C@H]1[C@H](CO)[C@H]2C(=O)N1CCc2ccccc2C1,.,8,-1,.,.
C[C@@H]1CN([C@H](C)CO)C(=O)CCCn2nncc2CO[C@@H]1CN(C)C(=O)Nc1ccc(-c2cccs2)cc1,.,?,-2,.,.
CC(=O)c1ccc(N2CCN(CCC#N)CC2)c(F)c1,2,.,26*,10,1
CCCOc1ccc(S(=O)(=O)NCCN2CCOCC2)c2ccccc12,-1,.,23*,-1,1
Nc1c(N2CCCC2)c2ccccc2oc1=O,0,6,21*,-13,-4
O=C(NCc1cccc(Cl)c1)c1ccc(-n2cncn2)c2ccoc12,0,13,22*,.,-3
Cc1nnc(N2C(=O)c3ccc(Br)cc3C2=O)s1,4,0,22*,3,2
O=[N+]([O-])c1ccc(O)c(C=Nc2cccc3ncccc23)c1,7,-1,23*,.,9
CCOC(=O)c1[nH]c(C)c(C(=O)OCC(=O)N2CCCCC2C)c1C (centres undefined),-3,.,23*,-1,-2
Cc1ccc2nc(C)cc(OCC(=O)O)c2c1,0,.,21*,-14,-4
O=C(Nc1ccc(F)cc1)N1CCCCN2[C@H](CO)[C@H](c3ccc(-c4ccncc4)cc3)[C@H]2C1,.,-10,-5,.,.
COc1ccc(N=Nc2ccc(CO)cc2)cc1,-14,1,45*,-7,1
Cc1cccc2c3c([nH]c12)[C@H]1CCC(=O)N1CC3,.,14,.,.,.
COc1ccc(N[C@@H]2CCN3C(=O)c4ccccc4[C@@H]3C[C@H]2O)cc1,4,4,-4,1,.
O=C(C[C@@H]1CC[C@@H]2[C@H](COC[C@H](O)CN2C(=O)Nc2ccc(C(F)(F)F)cc2)O1)NCC1CCCCC1,.,-2,-1,.,.
CCOc1cc(N2CCOCC2)c(OCC)cc1NC(=O)COC(=O)COc1ccc(C#N)cc1,2,-2,33*,-2,-2
O=C(NC1CCCCC1)c1cccc(NC(=O)c2ccccc2Cl)c1,-1,-10,22*,.,1
CO[C@@H](CN(C)S(=O)(=O)c1ccccc1)[C@@H](C)CN(C(=O)Nc1ccccc1F)[C@@H](C)CO,.,-1,3,.,.
